# Screens deposited in PubChem by National Center for Advancing Translational Sciences (NCATS).
# Compounds with a hit are over-represented: about 8.7% of the library has one in this group of screens.
# VACV mCherry inh: inhibitors of vaccinia virus infection (mCherry reporter signal); Potency, µM (titrated, usually from 36.5 µM), usual class: inhibitors; Vaccinia virus mCherry reporter infection, fluorescence; actives 0.63% (n = 310,000); calls by dose curve; tested in A549 cells; note: nearly all actives have a fitted effect of over 35% in size
# Pf growth 48h: inhibits P. falciparum growth in the first generation, 48 h | P. falciparum luciferase growth in erythrocytes, 48 h | Potency, µM (titrated, usually from 28.7 µM), usual class: inhibitors | actives 5.9% (n = 310,000) | AID 504832
#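 Luciferase-expressing P. falciparum in infected erythrocytes (2% hematocrit, 0.1% parasitemia final) in RPMI 1640/0.5% Albumax were exposed to compound for 48 hours at 37 C, 5% CO2; growth read as luminescence.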
# Pf growth 96h: P. falciparum growth inhibition at 96 hours; AID 504834; Potency, µM (series often up to 28.7 µM), usual class: inhibitors; P. falciparum luciferase reporter growth, 96 h; actives 6.9% (n = 320,000)
#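 Parasite growth measured via integrated firefly luciferase reporter in P. falciparum. Infected erythrocytes at 2% hematocrit, 0.05% parasitemia final were treated 96 hours at 37 C under 5% CO2, and luminescence was read.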
# AMA1 RON2 block: disrupts binding of P. falciparum AMA1 to RON2 | AlphaScreen AMA1-biotinylated RON2 peptide binding | Potency, µM (top dose mostly 58.2 µM), hits mostly inhibitors | actives 0.2% (n = 360,000) | AID 720542; note: nearly all actives have a fitted effect of over 45% in size
#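 AMA1 (3D7) with his tag at 25 nM final met compounds first, then biotinylated RON2 peptide at 25 nM; detection used donor plus acceptor beads, 10 µg/mL apiece, read by AlphaScreen after 30 min at room temperature.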
# VACV Venus inh: vaccinia inhibition (Venus reporter) | AID 720580 | Potency, µM (doses to about 36.5 µM), usual class: inhibitors | Vaccinia virus Venus reporter expression, fluorescence | actives 0.46% (n = 330,000); calls by dose curve; tested in A549 cells; note: nearly all actives have a fitted effect of over 30% in size
# Hits are given with their value; n = inactive; u = inconclusive; x = no result shown. Unless noted, calls come from the whole dose curve; as a rule, active = well fitted curve in the direction sought with a large enough effect; inconclusive = small, poorly fitted or top-dose-only effect, or another doubt; inactive = no such curve, though single readings can be large; an effect the other way counts as inactive or inconclusive.
SMILES,VACV mCherry inh,Pf growth 48h,Pf growth 96h,AMA1 RON2 block,VACV Venus inh
CCOC(=O)c1sc2ncn(CC(=O)Nc3ccc(OC)c(Cl)c3)c(=O)c2c1C,n,x,x,x,n
CC(=O)N=c1c(C#N)cc2c(=O)n3cccc(C)c3nc2n1CCCOC(C)C,u,u,10.4µM,n,n
Cc1n[nH]c(C)c1CCN(C)Cc1cn(C)nc1-c1ccc2c(c1)OCCO2,n,n,1.31µM,n,n
O=C(CCCn1c(SCC(=O)c2ccc(O)c(O)c2)nc2ccccc2c1=O)NCC1CCCO1 (stereo not given),x,9.3µM,u,n,x
COC(=O)c1cn(C)c2ccc(S(=O)(=O)N3CCOCC3)cc2c1=O,n,n,n,n,n
Cc1ccc(O)c(Nc2c3ccccc3nc3ccccc23)c1,u,u,n,u,u
CCN1C(=O)/C(=C/C=C2\N(CC)c3cc(S(=O)(=O)N(C)C)ccc3N2c2ccccc2)SC1=S,n,u,13µM,n,n
C#CCOCCOCCOCCNc1nc(N2CCOCC2)nc(N2CCN(C(=O)CCCCCCCCCCNC(=O)[C@H](CO)n3cc(CCCSC)nn3)CC2)n1,n,0.52µM,0.52µM,n,n
CC1(C)CC(=O)C=C(NC2CCCCCC2)C1,n,u,12µM,n,n
CCOC(=O)C1(CCOc2ccccc2)CCN(Cc2cccc(OC)c2O)CC1,n,0.59µM,n,n,n
COc1ccc(C2CC(=O)c3cc(-c4nc(-c5cccc([N+](=O)[O-])c5)cs4)c(=O)n(-c4ccc(C)c(C)c4)c3C2)cc1 (stereo not given),n,x,x,x,n
CCN1C(=O)CC(CC(=O)N2CCC(c3nc4ccc(F)cc4[nH]3)CC2)(c2ccccc2C)C1=O (stereo not given),n,x,x,x,n
O=C(NC(=S)NC(c1ccccc1)c1ccncc1)c1ccccc1 (stereo not given),n,u,9.28µM,n,n
COc1ccc(C(=O)N2CC(=O)Nc3ccc(C)cc3C2c2ccccc2)cc1OC (stereo not given),n,x,x,x,n
N=c1c2c(-c3ccccc3)c(-c3ccccc3)oc2ncn1CCN1CCOCC1,x,7.4µM,9.3µM,n,x
O=C(Cn1cnc2nc3c(cc2c1=O)CCCC3)N1CCN(c2ccccc2)CC1,n,x,x,x,n
CCN(c1ccccc1)S(=O)(=O)c1ccc(OC)c(NC(=O)c2ccccc2OC)c1,n,u,u,n,n
CCS(=O)(=O)NCc1c(C)ncc2c1CCN(C(=O)c1ccc(F)cc1)C2,n,x,x,x,n
O=C1NC(c2ccccc2)=C(c2nc3ccccc3s2)C(c2ccc(F)cc2)N1 (stereo not given),x,n,13.1µM,n,x
Cc1nnc(SC(=O)N2c3ccccc3Sc3ccccc32)s1,10µM,10.4µM,x,n,u
CC(C)Sc1nc(O)c(Cc2ccccc2)c(=O)[nH]1,x,n,x,n,x
CCc1nc(-c2cc(S(=O)(=O)N3CCN(c4ccc(F)cc4)CC3)ccc2OC)no1,n,x,x,x,n
COc1cc(-c2nc3ccccc3c(=O)n2N)cc(OC)c1OC,n,n,u,n,n
COc1cccc(-c2cc(C(=O)N3CCOCC3)no2)c1,n,n,u,n,n
Cc1c(Cl)cccc1NC(=O)C(CCS(C)(=O)=O)N1Cc2ccccc2C1=O (stereo not given),n,x,x,x,n
SMILES,VACV mCherry inh,Pf growth 48h,Pf growth 96h,AMA1 RON2 block,VACV Venus inh
O=C1C(=O)C(c2cc(O)c(O)c(O)c2)Oc2cc(O)cc(O)c21 (stereo not given),n,x,x,x,n
COCCCNC(=O)c1cc2c(-c3cccc(OC)c3)nn(C)c2s1,n,n,u,n,n
COC(=O)C1=C(C)N(Cc2ccccc2)C(=NCc2ccccc2)N[C@H]1c1cccc(F)c1,u,u,9.28µM,n,u
Cc1cc(C)n(-c2ncnc3sc4c(c23)CC(C)CC4)n1 (stereo not given),n,n,u,n,n
COc1ccc(C(=O)NCCc2nnc3n2CCN(CC2CC=CCC2)CC3)cc1 (stereo not given),n,x,x,x,n
COc1ccc(CCC(=O)Nc2sc(C(=O)N(C)C)c(C)c2C#N)cc1,n,n,u,n,n
CC(=O)C1=C(C)NC(SCC(=O)c2ccc(Cl)c(Cl)c2)=C(C#N)C1c1ccco1 (stereo not given),n,1.2µM,n,n,n
CN(C)S(=O)(=O)c1ccc(N2CCCC2)c(C(=O)Nc2ccccc2Br)c1,n,13.1µM,14.7µM,n,n
CCc1ccc(-c2nn(-c3ccccc3)cc2C2SCC(=O)N2Cc2ccco2)cc1 (stereo not given),n,x,n,n,n
COc1cc2nc(C#N)nc(N)c2cc1OC,n,x,x,x,n
CCOc1ccc(-c2nc(CSCC(=O)NC3CC3)c(C)o2)cc1,x,13µM,n,n,x
COc1ccccc1CN(Cc1cc2c(C)ccc(C)c2[nH]c1=O)Cc1nnnn1Cc1ccco1,n,4.65µM,x,n,n
Cc1ccc(NC(=O)CSc2nnc([C@@H](N)Cc3c[nH]c4ccccc34)o2)c(C)c1,x,u,9.3µM,n,x
S=c1[nH]nc(-c2ccc(Cl)cc2Cl)n1-c1ccc2c(c1)OCCO2,n,n,n,n,n
Cc1ccc(NC(=O)CSc2nn(-c3ccccc3)c(=S)s2)cc1S(=O)(=O)N(C)C,u,u,3.29µM,n,u
O=C(CNc1cccc(S(=O)(=O)N2CCCC2)c1)Nc1ccc(F)c(F)c1,u,1.47µM,1.31µM,n,u
Cc1nc(C)n(CC(=O)NCC2Cc3cc(-c4cccc(OC(F)(F)F)c4)ccc3O2)n1 (stereo not given),n,x,x,x,n
CN(C)c1ccc(-c2ccnc3c2CC(C)(C(=O)NCC2CC2)O3)cc1 (stereo not given),n,x,x,u,n
Cc1ccc(C(=O)c2cn(Cc3ccccc3F)c3cc4c(cc3c2=O)OCO4)cc1,n,x,x,x,n
Cc1ccc(NC(=O)c2cc(S(=O)(=O)N3CCCCC3)ccc2N2CCOCC2)cc1S(=O)(=O)N(C)C,x,x,x,n,x
Cc1noc2ncnc(N3CCCC(C(=O)NC(C)C)C3)c12 (stereo not given),n,x,x,x,n
CN(CC(=O)Nc1ccc(Cl)c(C(F)(F)F)c1)C(=O)c1cc(-c2ccncc2)nc2ccccc12,n,13µM,u,n,n
COc1ccc(/C=C/C(=O)NCCc2ccc(OC)c(OC)c2)cc1,n,u,n,n,n
CC1CCN(S(=O)(=O)c2ccc3c(c2)N(CC(=O)NCCN(C)C)C(=O)CS3)CC1,n,x,x,x,n
O=C(c1cc(-c2cccs2)on1)N1CCN(C(c2ccccc2)c2ccccc2)CC1,n,6.6µM,n,n,n
SMILES,VACV mCherry inh,Pf growth 48h,Pf growth 96h,AMA1 RON2 block,VACV Venus inh
COc1cc(OC)c(NC(=O)N2CCC(CN3CCCC3)CC2)cc1Cl,n,x,x,x,n
O=C(c1ccccc1)N1CCN(c2ccccc2)CC1,n,x,x,n,n
O=C(NC(Cc1ccccc1)C(=O)O)/C(=C\c1ccc(F)cc1)NC(=O)c1ccco1 (stereo not given),n,n,n,n,n
COc1ccc(-c2n[nH]c3c2cnc2cc(OC)c(OC)cc23)cc1,n,x,x,x,n
O=C(CCl)NC1CCCc2ccccc21 (stereo not given),u,12µM,n,n,u
Cc1ccc(OCc2nnc(NC(=O)c3ccco3)s2)c(C)c1,n,n,1.85µM,n,n
CCN(CC)CCCN=C1N[C@@H](c2cccc(F)c2)C(C(=O)OC)=C(C)N1Cc1ccccc1,u,x,x,n,28.2µM
CC(C)N1CCN(Cc2cccs2)CC1CCO (stereo not given),n,n,u,n,n
